# VHR inh color: VHR1 phosphatase inhibitors, primary screen, biochemical, colorimetric, HTS; inhibition, % at 20 µM; recombinant VHR phosphatase, colorimetric substrate read-out; 0.7% of 50,000 active; AID 1992, 2009; in the data active = inhibition above about 60%
# Target sequence (P51452 whole entry, looked up): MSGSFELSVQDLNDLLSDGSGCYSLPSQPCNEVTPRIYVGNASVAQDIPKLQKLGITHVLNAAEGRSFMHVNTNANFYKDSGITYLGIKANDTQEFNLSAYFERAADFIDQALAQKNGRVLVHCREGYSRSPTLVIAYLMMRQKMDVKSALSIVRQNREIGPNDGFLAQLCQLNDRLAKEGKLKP
# * = called active by the depositor. Only a selection was taken, and hits are over-represented in it overall.
SMILES,VHR inh color
O=C(O)COc1ccccc1/C=N/N1CCN(C(c2ccccc2)c2ccccc2)CC1,10
COC(=O)c1ccc(C2Nc3cc(C)c(C)cc3NC3=C2C(=O)CC(C)(C)C3)cc1 (stereo unspecified),6
Cn1c(=O)c2c(nc(Sc3nc4ccccc4n3Cc3ccccc3)n2C)n(C)c1=O,-13
O=C1C=CC(=O)C(/C(=C/NCc2ccccc2)[N+](=O)[O-])=C1,86*
Cc1onc(-c2c(Cl)cccc2Cl)c1C(=O)Nc1ccc(OCc2ccccc2)cc1,-30
O=C1C(c2ccccc2)=C(O)c2ccccc21,-24
CCn1c(CCCO)nc2ccccc21,-5

# From PubChem BioAssay
